Reference: PubChem BioAssay AID2025 (NMMLSC, 2009)
Out of some 330,000 compounds screened, about 980 (0.3%) were called active.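 How the source made its calls: active means percent response vs DMSO below 50%; inconclusive means fewer than 70 events counted for the yeast strain; inactive means the rest.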 The list comes from a sample in which actives are over-represented; it also holds similar structures and randomly drawn compounds.

Test: RPL19A-GFP expression modulators in yeast, primary screen, cell-based, S. cerevisiae, multiplex flow cytometry, MLPCN (AID 2025);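 further: median channel GFP fluorescence of the barcoded RPL19A-GFP strain; ratio of sample median GFP to plate DMSO average so 100% = DMSO; lower means less RPL19A-GFP as with rapamycin TOR inhibition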
Details: S. cerevisiae RPL19A-GFP strain, 3 h, at 10 µM, hits give low values

Row | Structure (SMILES) | percent response vs DMSO
1 | CCc1ccc(OCC2c3cc(OC)c(OC)cc3CCN2C(C)=O)cc1 (configuration not stated) | 42.9% [may fluoresce violet] (active)
2 | COc1ccccc1S(=O)(=O)NCc1ccc(C(=O)N(C)Cc2ccc(F)cc2)cc1 | 91.3% (inactive)
3 | COc1ccc([N+](=O)[O-])cc1NCC(=O)c1ccc(C)cc1 | 104% (inactive)
4 | O=C(O)c1cc(S(=O)(=O)NC2CCCc3ccccc32)ccc1O (configuration not stated) | 34.1% [may fluoresce violet] (active)
5 | O=C1N(c2ccc(Cl)cc2)C(c2ccc(Cl)cc2)N2CCCN12 (configuration not stated) | 95.4% (inactive)
6 | COc1ccc(-c2cn3cccnc3n2)cc1 | 98.9% (inactive)
7 | COc1ccc(S(=O)(=O)NCCc2cc3ccc(C)c(C)c3[nH]c2=O)cc1 | 101% (inactive)
8 | O=C(CCS(=O)(=O)c1ccc2c(c1)NC(=O)CS2)NCc1ccccc1Cl | 100% (inactive)
9 | CC(=O)c1c(C)c[nH]c1C | 101% (inactive)
10 | COc1ccc(C(=O)Nc2ncc3c(n2)-c2ccccc2CC3)cc1 | 97.8% (inactive)
11 | O=C(C[C@H]1C/C=C\C[C@@H](NC(=O)OCC2c3ccccc3-c3ccccc32)C(=O)O[C@@H](c2ccccc2)CNC1=O)N[C@H](CO)Cc1ccccc1 | 101% (inactive)
12 | O=c1c2c(nc3nc[nH]n13)CCC2 | 19.2% [may fluoresce violet] (active)
13 | COc1ccc(NC(=O)CN(C)C(=O)CC2CCCCC2)cc1 | 96.3% (inactive)
14 | CN(CCc1cnn(C)c1)Cc1cn(C)nc1-c1ccccc1F | 96.2% (inactive)
15 | Cc1nccn1CC(=O)N/N=C/c1ccc(O)c(O)c1 | 103% (inactive)
16 | CCCc1noc2c1/C(=N\O)CCC2 | 98.8% (inactive)
17 | CC(=O)Nc1ccc(NC(=O)COC(=O)C2CCC(C(C)(C)C)CC2)cc1 (configuration not stated) | 103% (inactive)
18 | CCN(CC)c1ccc(C(=O)N/N=C(\C)c2cccc(OC)c2)cc1 | 103% (inactive)
19 | CCOc1ncccc1C(=O)OCc1cn2cc(Cl)ccc2n1 | 45.3% [may fluoresce violet] (active)

Row | Structure (SMILES) | percent response vs DMSO
20 | Cc1noc(C)c1-c1ccc2ncnc(NC(C)c3ccco3)c2c1 (configuration not stated) | 99.4% (inactive)
21 | O=C(CN1CCN(S(=O)(=O)c2ccc(Br)cc2)CC1)Nc1ccccc1C(=O)c1ccccc1 | 100% (inactive)
22 | COc1ccccc1CN1CCN(Cc2cc(OC)c(OC)cc2OC)CC1 | 106% (inactive)
23 | Cc1cc2c(cc1C)N(Cc1ccccc1)C1=NCCCN12 | 101% (inactive)
24 | CN(C)C(=O)c1cc(Br)ccc1Cl | 95.1% (inactive)
25 | Cc1nn(Cc2ccccc2)c(C)c1NS(=O)(=O)c1ccccc1 | 125% (inactive)
26 | COc1ccccc1CN1CCCC(N2CCN(c3ccc(F)cc3)CC2)C1 (configuration not stated) | 30.8% [may fluoresce violet] (active)
27 | Cc1ccc(SCCSc2ncccn2)cc1 | 109% (inactive)
28 | CCC(c1nnnn1Cc1ccccc1)N(Cc1cc2cc(OC)ccc2[nH]c1=O)CC1CCCO1 (configuration not stated) | 94.8% (inactive)
29 | COc1ccc(N(CCC#N)S(=O)(=O)c2ccc(Cl)cc2)cc1 | 99.2% (inactive)
30 | CCOC(=O)c1nnn(-c2nonc2-n2cccc2)c1CN1CCOCC1 | 95.3% (inactive)
31 | CSc1nc2nc3c(c(=O)n2[nH]1)CCC3 | 89.8% (inactive)
32 | Clc1c(OCCCn2ccnc2)ccc2ccccc12 | 99.7% (inactive)
33 | Cc1cc(OCC(=O)Nc2c(C)n(C)n(-c3ccccc3)c2=O)ccc1[N+](=O)[O-] | 97.2% (inactive)
34 | Cc1cc(-c2ccc(C)c(S(=O)(=O)Nc3ccc(S(N)(=O)=O)cc3)c2)on1 | 99% (inactive)
35 | CCC(c1nnnn1Cc1ccco1)N(Cc1cc2cc(OC)ccc2[nH]c1=O)C1CCCCC1 (configuration not stated) | 39.1% [may fluoresce violet] (active)
36 | O=C1COc2ccc(C(=O)COC(=O)CCOc3ccccc3)cc2N1 | 97.8% (inactive)
37 | NCCCCCC(=O)N/N=C/c1ccc2nccnc2c1 | 48% [may fluoresce violet] (active)
38 | O=C1CN(C(=O)COC(=O)c2cnc(Cl)c(Cl)c2)c2ccccc2N1 | 18.6% [may fluoresce violet] (active)

Row | Structure (SMILES) | percent response vs DMSO
39 | CCCOc1ccc(-c2c(C(=O)N/N=C/c3ccco3)nnn2-c2nonc2N)cc1 | 99.2% (inactive)
40 | CN(NC(=O)C1CC(=O)N(c2ccccc2)C1)C1=NS(=O)(=O)c2ccccc21 (configuration not stated) | 102% (inactive)
41 | O=C1CSC(c2cccc(F)c2)N1c1ccc(O)cc1 (configuration not stated) | 95.8% (inactive)
42 | COc1ccccc1OCCNCC(O)COc1cccc2[nH]c3ccccc3c12 (configuration not stated) | 103% (inactive)
43 | COc1ccc(CN2CC(C(=O)NC3CCCCC3)CC2=O)cc1 (configuration not stated) | 99.4% (inactive)
44 | COc1ccccc1/C=C/C(=O)OCC(=O)NC1CCCCCC1 | 96.2% (inactive)
45 | Cc1c(C(C)(C)O)[nH]c2ccc(C#N)cc12 | 91.7% (inactive)
46 | COc1cc(CN2CCCC(C(=O)c3ccc(SC)cc3)C2)cc(Cl)c1O (configuration not stated) | 40.5% [may fluoresce violet] (active)
47 | COc1ccccc1NC(=S)N1CCN(c2ccc(F)cc2)CC1 | 106% (inactive)
48 | CCOc1ccc(S(=O)(=O)N2CCC(c3ccccc3)CC2)cc1C(=O)O | 99.8% (inactive)
49 | Cc1cccn2c(=O)c3cc(C#N)c(=O)n(CCCN4CCOCC4)c3nc12 | 37.1% [may fluoresce violet] (active)
50 | COc1ccc(-n2nnnc2SCc2nc(N)nc(N3CCOCC3)n2)cc1 | 48.8% [may fluoresce violet] (active)
51 | O=C(O)c1ccc(S(=O)(=O)N2CCOCC2)o1 | 47.2% [may fluoresce violet] (active)
52 | Cn1ccsc1=NC(=O)c1cc(S(=O)(=O)N2CCOCC2)ccc1Cl | 101% (inactive)
53 | Cc1oc(-c2ccccc2F)nc1CS(=O)CC(=O)NCCN1CCCCC1C (configuration not stated) | 100% (inactive)
54 | OCC(O)CN(c1ccccc1)c1ccccc1 (configuration not stated) | 94.3% (inactive)
55 | CCCCNC(=O)CCNC(=O)c1ccc(C(C)(C)C)cc1 | 47.4% [may fluoresce violet] (active)
56 | O=C(NCc1ccccc1Cl)C1CCN(S(=O)(=O)N2CCOCC2)CC1 | 91% (inactive)
57 | Nc1nc(SCc2cccc(Br)c2)n[nH]1 | 99.2% (inactive)
